# Sampled rows, rich in hits. Any-hit rate of the full collection: about 3.3%.
# PfM18AAP inh: PfM18AAP enzyme inhibition | recombinant PfM18AAP, H-Glu-NHMec fluorogenic cleavage | inhibition, % at 7.35 µM | 290,000 compounds, 1.2% hits | AID 1822;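 active means inhibition above the campaign mean inhibition over all tested compounds plus 3 SD, cut at about 28% in these data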;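 further: 0% = plate median of test compound wells and 100% = 2 mM ZnCl2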
# PRMT1 FP inh: inhibitors of human PRMT1; 370,000 compounds, 1.3% hits; recombinant PRMT1, activity-based probe fluorescence polarization; inhibition, % at 2.79 µM; Q99873;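 active means inhibition above about 21% made by adding two undisclosed values, limit read from the data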
# Target sequence (Q99873 whole entry, looked up): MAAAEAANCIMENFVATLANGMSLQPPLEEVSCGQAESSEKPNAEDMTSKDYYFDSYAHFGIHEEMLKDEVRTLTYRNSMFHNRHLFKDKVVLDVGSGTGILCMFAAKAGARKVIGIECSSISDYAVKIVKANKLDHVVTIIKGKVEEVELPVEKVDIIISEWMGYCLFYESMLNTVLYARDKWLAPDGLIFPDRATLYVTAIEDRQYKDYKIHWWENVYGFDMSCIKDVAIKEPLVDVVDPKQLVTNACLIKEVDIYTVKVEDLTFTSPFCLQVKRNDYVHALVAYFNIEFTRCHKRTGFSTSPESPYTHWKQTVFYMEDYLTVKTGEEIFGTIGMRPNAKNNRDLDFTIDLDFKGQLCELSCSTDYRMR
# MBD2 inh: inhibitors of human MBD2 binding to methylated oligonucleotide. Q9UBB5. TR-FRET. inhibition, % at 4.4 µM. 370,000 compounds, 0.31% hits. AID 686964; in the data active means inhibition above about 13%
# PfG6PD inh: PfG6PD (Plasmodium falciparum) enzyme inhibition | PfGluPho enzyme, NADPH resazurin-diaphorase fluorescence | inhibition, % at 20 µM | 350,000 compounds, 0.78% hits | AID 504690;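 active means inhibition reaching at least a set limit at 20 µM in the primary screen, cut at about 59% in these data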;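 further: 0% = DMSO wells with substrate and 100% = DMSO wells lacking glucose-6-phosphate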
# UHRF1 binding: blocks human UHRF1 binding to methylated DNA | UHRF1 binding to methylated oligo, TR-FRET | inhibition, % at 4.4 µM | 370,000 compounds, 0.75% hits | AID 687016; in the data active means inhibition above about 21%;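 further: UHRF1 SRA domain binding a hemimethylated CpG hairpin DNA probe; 0% = median of test compound wells and 100% = reference inhibitor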
# PRMT1 confirm: confirmation of human PRMT1 inhibitors; shares compounds with PRMT1 FP inh; recombinant His-PRMT1, activity-based probe fluorescence polarization; inhibition, % at 2.79 µM; 3,300 compounds, 42% hits; AID 687036;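 active means mean inhibition across replicates above the hit cutoff derived for the earlier primary screen, cut at about 22% in these data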
# * marks the source's active call; other numbers are inactive results; . = not tested or not shown.
SMILES,PfM18AAP inh,PRMT1 FP inh,MBD2 inh,PfG6PD inh,UHRF1 binding,PRMT1 confirm
O=C(C(=O)N1CCC(CNS(=O)(=O)c2cccc3ccccc23)CC1)c1cccs1,.,2.8,-0.1,.,-0.3,.
CCC[C@H]1[C@@H](NC(=O)C(c2ccccc2)c2ccccc2)CC[C@@]23CCCN2C(=O)CCC[C@@H]13,.,-4.6,-1.1,.,-1.4,.
O=C(O)CNS(=O)(=O)Cc1ccccc1,-1.7,3.8,4.4,-3.9,9.7,.
COCCCNC(=S)N/N=C/c1ccc(OC)cc1,7.8,29.2*,-2.2,-13.2,-2.4,2.2
CCOc1ccc(N2C(=O)CC(NC3CCCCNC3=O)C2=O)cc1 (stereo not drawn),-5.0,44.4*,2.7,-7.0,2.2,-0.3
Cc1ccc(-c2cc(=O)c3cc(F)ccc3[nH]2)cc1,2.5,-3.7,-7.1,2.8,-0.2,.
CCOC(=O)C1=C(COC(=O)CNS(=O)(=O)c2c(F)cc(F)cc2Br)NC(=O)NC1C (stereo not drawn),.,-1.6,-9.0,-1.4,-1.6,.
COc1cccc(N2C(=O)CC(N3CCC(c4nc5ccccc5[nH]4)CC3)C2=O)c1 (stereo not drawn),-6.1,60.0*,5.8,1.8,2.0,0.4
S=c1[nH]nc(-c2cc3ccccc3o2)n1Cc1ccccc1,22.5,24.9*,-1.5,34.6,0.1,16.0
Cc1ccc2c(c1)c1c(n2CC(O)Cn2ccnc2C)C(=O)CCC1 (stereo not drawn),-3.2,0.9,-4.5,7.2,-3.6,.
CCOc1cccc(N2C(=O)CC(N3CCC(C(N)=O)(N4CCCCC4)CC3)C2=O)c1 (stereo not drawn),2.3,40.3*,-5.8,1.9,0.5,-0.3
O=C(COc1ccccc1)NC(=S)Nc1ccc(Br)cn1,-1.7,30.8*,0.2,-8.3,7.4,3.0
C[C@@H]1C=C(C(=O)NCc2nc3ccccc3[nH]2)O[C@H](OCCCCO)C1,.,47.0*,-0.8,24.1,-1.5,33.1*
CC(=O)N1CCN(C(=S)c2cccc([N+](=O)[O-])c2)CC1,-13.2,-0.5,1.2,5.0,-0.2,.
O=C(Nc1ccccc1)C(Cl)C(=O)c1ccccc1 (stereo not drawn),14.9,61.9*,-4.9,26.9,0.5,79.0*
Cc1cc(-c2ccco2)n(-c2ccccc2)n1,-17.3,42.8*,5.8,-0.9,0.7,21.4*
CC(=O)N1CCN(c2nc(N)c(C#N)c(CC#N)c2C#N)CC1,-13.0,28.7*,-0.6,6.1,0.3,-7.0
Nc1sccc1C(=O)NCc1ccccc1,.,33.7*,8.0,.,2.7,16.2
COc1ccc(NC(=S)Nc2ccc3cn[nH]c3c2)cc1,9.4,4.8,-10.4,2.9,-5.8,.
N#CCC[C@H]1CC[C@]2(CCCN(Cc3ccccc3)C2)O1,.,1.6,1.7,.,0.8,.
Cc1sc2ncnc(Sc3ccccc3C(=O)Nc3ccc(Br)cc3)c2c1C,6.1,35.0*,1.2,36.2,8.3,23.0*
Cc1cc(C)cc(N(CC(=O)NC2CCC(C)CC2)S(=O)(=O)c2ccc(Br)s2)c1 (stereo not drawn),.,0.6,-2.5,.,-1.1,.
Oc1ccc(Br)cc1C=Nc1ccc2c3c(cccc13)CC2,0.9,55.7*,-8.5,29.9,-6.0,8.7
CCCOC(=O)C1=C(C)N(C)C(=O)NC1c1cc2c(cc1[N+](=O)[O-])OCO2 (stereo not drawn),8.8,26.9*,10.0,43.0,8.3,22.0*
COc1ccc(CCN2C(=O)CC(NC34CC5CC(CC(C5)C3)C4)C2=O)cc1OC (stereo not drawn),-47.9,66.6*,2.8,-8.9,2.6,1.7
SMILES,PfM18AAP inh,PRMT1 FP inh,MBD2 inh,PfG6PD inh,UHRF1 binding,PRMT1 confirm
O=C(Oc1cccc2c(O)cccc12)c1ccccc1Cl,.,3.6,-4.8,12.8,-0.3,.
CC12CCC(C(=O)N(CC3CO3)C1=O)C2(C)C (stereo not drawn),2.4,-4.5,-2.0,9.0,-0.5,.
CC(=O)NC(c1ccc(F)c(F)c1)c1nc(-c2cnc3ccccc3c2)cs1 (stereo not drawn),.,31.8*,-2.9,.,-1.3,3.3
Cc1ccc2c(c1)c1c(n2CC(O)CN2C(=O)CNC2=O)C(=O)CCC1 (stereo not drawn),-3.7,33.1*,-9.1,15.7,-3.4,1.2
Cc1ccc(C2N3CC4([N+](=O)[O-])CN2CC([N+](=O)[O-])(C3)C4(C)C)cc1 (stereo not drawn),1.3,2.9,1.4,0.8,0.6,.
CN(C)S(=O)(=O)c1ccc(N2CCOCC2)c(C(=O)NCc2ccc3c(c2)OCO3)c1,.,-4.3,-0.7,-1.0,-1.1,.
O=[N+]([O-])c1ccc(NN=Cc2cccc3ccccc23)cc1,.,2.8,0.5,11.3,7.9,.

# Compound activity deposited in PubChem BioAssay by several laboratories.
